Data reported in PubChem BioAssay (NCATS).

assay: High-throughput drug toxicity screening in the BPDCN cell line Cal-1 (AID 1224825); conditions: Cal-1 BPDCN cell viability, qHTS; at 45.8 µM (top of the series) unless noted
Excerpt: Blastic plasmacytoid dendritic cell neoplasm (BPDCN) is a rare, aggressive and largely incurable hematologic malignancy originating from plasmacytoid dendritic cells (pDCs). Although an initial response to chemotherapy is common, BPDCN prognosis is extremely poor and most patients relapse with drug-resistant disease leading to a median overall survival of ~1 year after diagnosis. To explore novel potential therapeutic strategies in BPDCN, we performed a high-throughput drug toxicity screening in BPDCN cell liens, using of a library of 1,912 small molecules, enriched for compounds that are either approved or in early stages of development for cancer therapy.
A total of 500 exponentially growing Cal-1 cells were seeded per well in 5 uL of media (RPMI + Glutamine, without phenol red plus10% FBS and 1X Pen/Strep) into 1536-well solid white high base tissue culture treated Greiner One Bio Plates (789173-F), using a multidrop combi dispenser and a small sterile cassette. Compounds and controls totaling 23nL per well (negative control DMSO and positive control 9.2 uM Bortezomib-final) were immediately added to the plates using a 1536 head pin tool from Kalypsys. The plates were then covered with stainless steel gasket lids from Kalypsys and incubated for 48 hours at 37C under 95% relative humidity with 5% CO2. After 48 hours, the plates were removed and allowed to reach room temperature before 3 uL of Cell Titer Glo reagent (Promega) were added using an Aurora Flying Reagent Dispenser Bioraptor. The plates were then spun at 1000 rpms to remove bubbles and incubated for 15 minutes at room temperature before reading on a ViewLux using a luminescent filter with a 10 second exposure. The relative luciferase units were used to calculated percent activity using DMSO as 100% and Bortezomib as 0%.

Point of comparison: `COc1ccc(CCC(=O)Nc2nc3ccc(Cl)cc3s2)cc1OC`, viability (% of control) 98.2%. Against it:
- O=S(=O)(O)c1ccc2cc(N=Nc3cc(S(=O)(=O)O)c4cccnc4c3O)ccc2c1 — lower, 89.1%
- CC(C)(O)CC(=O)NCCn1ccc2ncnc(Nc3ccc(Oc4cccc(C(F)(F)F)c4)c(Cl)c3)c21 — lower, 61.4%
- CCN(CCO)CCCOc1ccc2c(Nc3cc(CC(=O)Nc4cccc(F)c4)[nH]n3)ncnc2c1 — lower, 15.3%
- COC(=O)N1CCN(Cc2cccc(NC(=O)Nc3ccc(C)nc3)c2F)CC1 — lower, 90.8%
- COc1cc(F)c(C(C)C)cc1-c1ccc(C(F)(F)F)cc1CN1C(=O)O[C@H](c2cc(C(F)(F)F)cc(C(F)(F)F)c2)[C@@H]1C — lower, 33.1%
- CCCCCCCCCCCCCCCC(=O)O[C@H]1[C@@H](O)[C@@H](O)[C@@H]([C@H](NC(=O)[C@@H]2C[C@@H](CCC)CN2C)[C@H](C)Cl)O[C@@H]1SC — lower, 94.5%
- COc1cc(CNC(=O)CCCCC=CC(C)C)ccc1O — lower, 27.5%
- CC(C)c1c(C(=O)Nc2ccccc2)c(-c2ccccc2)c(-c2ccc(F)cc2)n1CC[C@H](O)C[C@@H](O)CC(=O)O — lower, 93.6%
- CC1(C)CC(=O)c2c(C(F)(F)F)nn(-c3ccc(C(N)=O)c(NC4CCC(O)CC4)c3)c2C1 (stereo not given) — lower, 13.5%
- C[C@@H](O)[C@H]1C(=O)N2C(C(=O)OCOC(=O)C(C)(C)C)=C(SC3CN(C4=NCCS4)C3)[C@H](C)[C@H]12 — lower, 39.5%
- COc1cccc(OC)c1-c1cc(C(=O)NC2(C(=O)O)C3CC4CC(C3)CC2C4)nn1-c1ccnc2cc(Cl)ccc12 (stereo not given) — higher, 128%
- CC(=O)OCC(=O)[C@@]1(O)CC[C@H]2[C@@H]3CCC4=CC(=O)C=C[C@]4(C)[C@@H]3[C@@H](O)C[C@@]21C — lower, 58.1%
- CON(C)C(=O)N1N=C(c2cc(F)ccc2F)S[C@]1(CCCN)c1ccccc1 — lower, 7.01%
- CN(C)CCOc1ccc(-c2nc(-c3ccc4c(c3)CCC4=NO)c(-c3ccncc3)[nH]2)cc1 — lower, 36.1%
- NCC1CCC(C(=O)O)CC1 (stereo not given) — higher, 115%
- Cc1ccc(NC(=O)c2cccc(N(C)C)c2)cc1NC(=O)c1ccc(O)cc1 — lower, 5.55%
- Fc1ccc(C(c2ccc(F)cc2)N2CCN(CC=Cc3ccccc3)CC2)cc1 — lower, 30.9%
- COc1cc2ncnc(Nc3cc(Br)c(O)c(Br)c3)c2cc1OC — lower, 11%
- CCC[C@@H](NC(=O)[C@@H]1[C@H]2CCC[C@@H]2CN1C(=O)[C@@H](NC(=O)[C@@H](NC(=O)c1cnccn1)C1CCCCC1)C(C)(C)C)C(=O)C(=O)NC1CC1 — lower, 63.1%
- CNC(=O)[C@H](Cc1ccccc1)NC(=O)[C@H](CC(C)C)[C@H](CSc1cccs1)C(=O)NO — lower, 56.4%
- COC(=O)Nc1ccc(-c2nc(N3CCOCC3)c3cnn(C4CCN(C(=O)OC)CC4)c3n2)cc1 — lower, 4.85%
- CCC(=O)OCC(=O)[C@@]1(OC(=O)CC)[C@@H](C)C[C@@H]2[C@H]3CCC4=CC(=O)C=C[C@]4(C)[C@@]3(F)[C@@H](O)C[C@@]21C — lower, 15%
- CCCCOCCOc1nc(-c2ccc(C(=O)O)c(F)c2)sc1C — lower, 73.8%
- Oc1ccc(C=Cc2cc(O)cc(O)c2)cc1 — lower, 39.4%
- NCc1c[nH]c(=S)n1[C@H]1CCc2c(F)cc(F)cc2C1 — lower, 34.2%
- COc1ccc(-c2ccc3ncc4c(c3c2)n(-c2ccc(N3CCNCC3)c(C(F)(F)F)c2)c(=O)n4C)cn1 — lower, 0.939%
- CCOC(=O)[C@H]1O[C@H]1C(=O)N[C@@H](CC(C)C)C(=O)NCCC(C)C — lower, 95%
- CNc1nc(-c2ccc3c(N)n[nH]c3c2)cc(N2C[C@@H](C(=O)NC3CCCCC3)CC[C@@H]2C)n1 — lower, 18.1%
- CCN1C[C@H](C)n2c(c(O)c3c(=O)n(Cc4ccc(F)c(Cl)c4)nc(C(=O)NC)c32)C1=O — higher, 113%
- Nc1ccc(-c2ccc3ncc4ccc(=O)n(-c5cccc(C(F)(F)F)c5)c4c3c2)cn1 — lower, 3.86%
- CCc1cc(-c2n[nH]c(C)c2-c2ccc3c(c2)OCCO3)c(O)cc1O — lower, 9.12%
- Nc1[nH]nc2nnc(-c3c(-c4ccccc4)nn4ccccc34)cc12 — lower, 6.85%
- CO[C@H]1O[C@@H]2O[C@@]3(C)CC[C@@H]4[C@@H](C)CC[C@@H]([C@H]1C)[C@@]24OO3 — lower, 31.3%
- CCC(=C(CC)c1ccc(O)cc1)c1ccc(O)cc1 — lower, 25.3%
- CCCCC(C)(C)[C@H](O)C=C[C@H]1[C@H](O)CC(=O)[C@H]1CC=CCCCC(=O)O — lower, 11.7%
- CC(C)=CCCC(C)=CCCC(C)=CCCC(C)=CCCC(C)=CCCC(C)=CCCC(C)=CCCC(C)=CCCC(C)=CCO — higher, 121%
- CC(C)CNc1ccnc(NCc2csc(-c3ccccc3)n2)n1 — lower, 5.31%
- CCC(=C(c1ccc(O)cc1)c1ccc(OCCNC)cc1)c1ccccc1 — lower, 4.15%
- CCCCN(CCCC)CC(O)c1cc(Cl)cc2c1-c1ccc(Cl)cc1C2=Cc1ccc(Cl)cc1 (stereo not given) — lower, 63%
